Measurements published in PubChem BioAssay (NCI).
About 83,000 compounds went through this panel and 20% of them were active in at least one assay; those are over-represented in the sample as a whole.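 Activity criterion: percent growth below 10, measured after cells in 96-well plates were exposed to a single compound concentration for 48 hours.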 Values without a mark were called inactive. Activity calls are given as the source filed them.

Tested on: A498 renal
Experiment: NCI-60 one-dose screen, 48 h (100 = growth as untreated, 0 = no growth, -100 = all killed)
Conditions: 10 µM unless noted

| SMILES | growth |
| --- | --- |
| CN1CCN(c2ccc3c(c2)nc(NNC(=O)c2cnccn2)c2cccn23)CC1 | 31.4% |
| Cc1cc(C)c(-c2c(O)c(Br)c(-c3c(C)cc(C)c(Br)c3C)c(O)c2Br)c(C)c1Br | 64.7% |
| CCCCCCCCCCCCCCCCCCOc1ccccc1CC(=O)NCC[N+]1(C)CCOCC1 | 67.4% |
| O=C(/C=C/c1cccc(Cl)c1)c1cccc(OCCCCOc2cccc(C(=O)/C=C/c3cccc(Cl)c3)c2)c1 | 96.9% |
| Cc1ccc(-c2nc(C#N)c(S(=O)(=O)NCCO)o2)cc1 | 108% |
| NC(=O)c1ccc(NC(=O)c2oc3ccccc3c2-c2cnn(-c3ccccc3)c2)cc1 | 16.4% [50 µM] |
| O=C(CBr)CN1C(=O)c2ccccc2C1=O | 88.2% |
| CCN(CC)c1ccc(/C=C\c2cc(C)c3cc(C)ccc3n2)cc1 | 18.2% |
| Clc1nn2c(Cn3cnc4c(NCc5ccccc5)ncnc43)nnc2c2ccccc12 | 22.5% |
| CCOC(=O)c1ccc2c(c1)c1c(C)c3ccncc3c(C)c1n2C | -45.6% (active) |
| CCCCCCCCn1ccc2cc(NC(=O)Cn3cc(CN4CCCCCC4)nn3)ccc21 | 88.9% |
| N#CC(C#N)N=Nc1ccc(Cl)cc1Cl | 84.7% |
| Brc1ccc(-c2cnc3nonc3n2)cc1 | 96.7% |
| COc1cccc(C(=O)OCC(O)C(=O)NC23CC4CC(CC(C4)C2)C3)c1 (stereo not given) | 96.9% |
| O=C(Nc1cccc(NC(=O)C2CCCCC2)c1)c1ccccn1 | 96.1% |
| Cc1cc(C)cc(Nc2ccc([N+](=O)[O-])c(NCCN3CCOCC3)n2)c1 | -0.289% (active) |
| O=C(Nc1cccnc1Nc1ccc(Cl)cc1)c1cn(Cc2ccc(F)cc2)nn1 | 88.6% |
| Cn1c(=O)c2c(c3ccccc31)OC(N)=C(C#N)C21C(=O)c2ccccc2C1=O | 82.8% |
| COc1cccc(/C=C2\COc3ccc(O)cc3C2=O)c1 | 104% |
| CCc1cccc(Sc2cc(C(=O)N3Cc4ccc(OCCN(C)C)cc4C3)ccc2O)c1 | 42.2% |
| C=C(CN1CC=CCC1)[C@@H]1CC[C@]2(CO)CC[C@]3(C)[C@H](CC[C@@H]4[C@@]5(C)CC[C@H](O)C(C)(C)[C@@H]5CC[C@]43C)[C@@H]12 | 112% |
| COc1ccc(/C(C)=C(\c2ccc(Cl)cc2)c2ccc(OCCN3CCCC3)cc2)cc1 | 79.1% |
| CC/C(Cc1ccccc1)=C(\c1ccc(OCCN2CCCCCC2)cc1)c1ccc(OC(=O)NCc2ccccc2)cc1 | 82.5% |
| N=c1sc(Cc2cc(Cl)ccc2Cl)cn1CC(=O)c1ccccc1 | 49% |
| C[C@@H]1O[C@@H](O[C@@H]2C[C@H](c3ccc4c(c3O)C(=O)C3=C(C4=O)[C@@]4(O)C(=O)C[C@](C)(O)C[C@@]4(O)C=C3)O[C@H](C)[C@H]2O)C[C@H](O)[C@@H]1O | 95% |
